Screening results deposited in PubChem BioAssay by several laboratories.
FadD28 FP inh = inhibitors of FadD28 bisubstrate probe binding, primary screen, biochemical, fluorescence polarization, single point; Mycobacterium tuberculosis FadD28 fatty-acid-AMP ligase; 360,000 compounds, 0.22% hits; inhibition, % at 12.5 µM; in the data active = inhibition above about 8.5%, passing the limit was not always enough
Mtb BioA inh = M. tuberculosis BioA enzyme inhibitors, primary screen, biochemical, plate reader, single point, HTS. purified M. tuberculosis BioA enzyme. inhibition, % at 9.99 µM. AID 602481, 2012. 360,000 compounds, 0.096% hits. 7,8-diaminopelargonic acid synthase BioA (Mycobacterium tuberculosis); in the data active = inhibition above about 40%
Mtb hypoxia rep = PubChem AID 1159583 | M. tuberculosis hypoxia-regulated fluorescent reporter, fluorescence | fluorescence inhibition, % (concentration not given with the values) | 300,000 compounds, 0.1% hits; in the data active = fluorescence inhibition mostly above about 23%, no sharp cut-off; inactive = mostly below about 17%
FBA Mtb inh = Mtb FBA enzyme inhibitors, primary screen, biochemical, fluorescence, strain H37Rv | 360,000 compounds, 2.3% hits | inhibition, % at 1 µM | purified M. tuberculosis FBA, fluorescence read-out;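 also: 0% = vehicle and 100% = reference inhibitor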
Target sequence (P9WQA3 whole entry, looked up): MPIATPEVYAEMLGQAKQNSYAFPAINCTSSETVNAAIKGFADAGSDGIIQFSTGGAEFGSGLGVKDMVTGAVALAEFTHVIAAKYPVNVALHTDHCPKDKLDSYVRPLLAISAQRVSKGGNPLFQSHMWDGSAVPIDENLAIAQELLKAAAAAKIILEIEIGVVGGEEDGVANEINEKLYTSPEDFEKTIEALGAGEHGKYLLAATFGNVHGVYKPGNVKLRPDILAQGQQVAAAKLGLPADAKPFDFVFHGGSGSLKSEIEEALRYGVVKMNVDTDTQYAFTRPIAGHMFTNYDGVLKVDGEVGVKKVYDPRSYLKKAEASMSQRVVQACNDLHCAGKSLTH
GDH-TPI counter-1 = GDH-TPI coupling enzyme inhibitors, primary screen, artefact control for M. tuberculosis FBA inhibitor project, biochemical, absorbance, full deck. AID 588335, 2011. GDH-TPI coupled enzyme counterscreen, NADH absorbance. inhibition, % at 4.8 µM. 360,000 compounds, 1.2% hits; in the data active = inhibition above about 30%;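 also: 0% = DMSO wells and 100% = wells lacking the enzyme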
Mtb FBA confirm = M. tuberculosis aldolase blockers, biochemical, fluorescence, strain H37Rv, confirmation. AID 651616, 2012. shares compounds with FBA Mtb inh. 5,600 compounds, 78% hits. inhibition, % at 1 µM. purified M. tuberculosis FBA, fluorescence read-out;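 also: 0% = vehicle wells and 100% = reference inhibitor wells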
GDH-TPI counter-2 = GDH-TPI coupling enzyme inhibitors, artefact control for M. tuberculosis FBA inhibitor project, biochemical, fluorescence, high throughput | shares compounds with FBA Mtb inh | GDH-TPI coupled enzyme counterscreen | inhibition, % at 1 µM | 5,600 compounds, 81% hits | AID 652141, 2013; in the data active = inhibition above about 10%
* hit, by the source's call. Most compounds without a hit are left out; they make up all but 2.9% or so of the library. Rule as the data show it, unless noted: active = inhibition above about 27%; inactive = the rest.

Cc1cc2oc(=O)cc(CN(C)Cc3ccccc3F)c2cc1Cl was read as FadD28 FP inh -1, Mtb BioA inh -3, Mtb hypoxia rep -5, FBA Mtb inh 1 and GDH-TPI counter-1 17.
`O=C(O)c1ccccc1NSc1ccccc1[N+](=O)[O-]` gave FadD28 FP inh -2, Mtb hypoxia rep 2, FBA Mtb inh -3 and GDH-TPI counter-1 -3.
Cc1cc(C)nc(-n2ncc3c2CC(c2cccc(Cl)c2)CC3=O)n1 (stereo not given) was read as FadD28 FP inh -1, Mtb BioA inh -2, Mtb hypoxia rep 1, FBA Mtb inh 29*, GDH-TPI counter-1 16, Mtb FBA confirm 75* and GDH-TPI counter-2 56*.
`Cc1ccccc1COC(=O)c1nn(-c2ccccc2)nc1N` gave FadD28 FP inh -1, Mtb hypoxia rep 2, FBA Mtb inh 97*, GDH-TPI counter-1 0, Mtb FBA confirm 79* and GDH-TPI counter-2 67*.
For COc1ccc2c(c1)CCc1c-2n[nH]c1C(=O)O the results were FadD28 FP inh 1, Mtb BioA inh -1, FBA Mtb inh 15 and GDH-TPI counter-1 10.
COc1cc(C=NNc2ccc(C(=O)O)cc2)ccc1O was read as Mtb hypoxia rep 1.
CCN1CCN(c2cc(=O)n3ccccc3n2)CC1 was read as FadD28 FP inh 0, Mtb BioA inh -1, Mtb hypoxia rep 5, FBA Mtb inh 7 and GDH-TPI counter-1 13.
Screening O=C1CCCC/C1=C\Nc1ccccc1C(=O)O returned FadD28 FP inh 0, Mtb BioA inh -1, Mtb hypoxia rep 13, FBA Mtb inh 21 and GDH-TPI counter-1 5.
For COc1ccc(NC(=O)C2Cc3c(-c4ccc5c(c4)OCO5)ccnc3O2)cc1 (stereo not given) the results were FadD28 FP inh -3, Mtb BioA inh 2, FBA Mtb inh 46*, GDH-TPI counter-1 -1, Mtb FBA confirm 21 and GDH-TPI counter-2 12*.
O=C(NN=Cc1ccc2c(c1)OCO2)c1cncc(Br)c1 was read as Mtb hypoxia rep 2.
For CCOc1c2ccc(C(=O)NCC34CC5CC(CC(C5)C3)C4)cc2nn1CC the results were FadD28 FP inh 1, Mtb BioA inh -3, Mtb hypoxia rep 6, FBA Mtb inh 39*, GDH-TPI counter-1 8, Mtb FBA confirm 1 and GDH-TPI counter-2 6.
For COc1ccc2oc(=O)c(C(=O)NC(C)c3ccccc3)cc2c1 (stereo not given) the results were FadD28 FP inh -3, Mtb BioA inh 0, Mtb hypoxia rep 0, FBA Mtb inh 44*, GDH-TPI counter-1 12, Mtb FBA confirm 142* and GDH-TPI counter-2 87*.
`CCOCCCn1c(N)c(C(=O)Nc2sc3c(c2C(=O)OC)CCCC3)c2nc3ccccc3nc21` gave FadD28 FP inh -2, Mtb BioA inh 2, Mtb hypoxia rep -5, FBA Mtb inh 46*, GDH-TPI counter-1 22, Mtb FBA confirm 188* and GDH-TPI counter-2 153*.
Screening C[C@@H]1CN([C@@H](C)CO)C(=O)c2cc(NC(=O)c3ccncc3)ccc2O[C@@H](C)CCCCO[C@H]1CN(C)S(=O)(=O)c1ccccc1 returned Mtb BioA inh -2.
Screening CCOC(=O)c1sc2nc(C)cc(C)c2c1N returned FadD28 FP inh -2, Mtb BioA inh 0, Mtb hypoxia rep 4, FBA Mtb inh 36*, GDH-TPI counter-1 23, Mtb FBA confirm 65* and GDH-TPI counter-2 56*.
O=C(N[C@H]1CC[C@@H](CCNC(=O)C2CCCCC2)O[C@@H]1CO)c1ccccn1 was read as Mtb BioA inh 2.
